INHIBITION data for 54 molecules are collected here from ChEMBL document CHEMBL4513216, “Probing the Open Global Health Chemical Diversity Library for Multistage-Active Starting Points for Next-Generation Antimalarials” (ACS Infect Dis, 2020).

Out of some 69,000 compounds screened, about 8,600 (12%) showed an effect of 50% or more. For the sample, strong results were picked, then their nearest neighbours and some compounds at random.

The test system of this experiment is Plasmodium berghei. Nature of the experiment: Screen against P. berghei liver stage (PbLuc), transformed with Luciferase, at 10uM. The format is functional, HepG2. The settings on record: tested at 10 uM.
For the molecule `O=C1CC2(CCNCC2)C(=O)N1Cc1ccc(F)cc1`, the INHIBITION is recorded as 16.1%.

For the molecule `CCCNc1ncc(-c2cc(C3CC3)nc(N)c2C#N)cn1`, the INHIBITION is 34.4%.

With `CN(C)CC(=O)N1CCN(c2cc(N3CCCC3CO)ncn2)CC1` (centres undefined), the INHIBITION is on record as -5.1%.

`O=S(=O)(N1CCCCCC1)N1CCc2sccc2C1`: the INHIBITION is 20.8%.

Take `Fc1cnc(N2CCO[C@H]3[C@H](OCC4CCOCC4)CC[C@@H]32)nc1`: the INHIBITION is 38.5%.

As to `CNC(=O)[C@@H]1C[C@H]2CN(C(=O)c3ccco3)C[C@H]2N1C(C)C`, the INHIBITION was 16.4%.

`Cn1cc(CC(=O)N2CCCC(c3cc(C(F)(F)F)[nH]n3)C2)cn1` (centres undefined): the INHIBITION is on record as 7.97%.

As to `Cn1c(C2CC2)nc2c1CCN(Cc1nc(Cc3ccccc3)no1)C2`, the INHIBITION was found to be 34.7%.

Consider `CCNC(=O)c1ccc2c(c1)nc1n2CCN(Cc2ccco2)C1`, for which the INHIBITION is listed as -9.48%.

Regarding `CCNc1ncc(C(=O)NC2CCC(n3cnnc3)CC2)cn1` (centres undefined), the INHIBITION was determined as 37.7%.

As for `O=C(CN1CC(c2nc(C3CC3)no2)C1)NCC1CCCO1` (centres undefined), the INHIBITION was 48%.

On to `COCCNc1ccc(CC2CCNC2)cn1` (centres undefined), for which the INHIBITION worked out at -26.2%.

Regarding `CN(C)c1cncc(C2CCCN2S(=O)(=O)c2cn(C)cn2)n1` (centres undefined), the INHIBITION was 32.8%.

As for `Cc1c(Cl)c(C(=O)NC(C)CN2CCOCC2)nn1C` (centres undefined), the INHIBITION turned out to be 54.9%.

`CC(=O)N1C[C@H]2CC[C@@H](C1)N(Cc1ccc(Cn3cccn3)cc1)C2`: the INHIBITION is given as 4.59%.

As to `CCc1nc(C2CCCN2CC(=O)Nc2nnc(C)s2)no1` (centres undefined), the INHIBITION was -11.9%.

Turning to `Cc1cccc(C(=O)NC(C(=O)NCc2ccc(O)nc2)C(C)C)c1` (centres undefined), the INHIBITION came out at 28.7%.

With `O=C(Cn1ccc2ccc(F)cc21)NCc1ccc(C(=O)O)cc1`, the INHIBITION came to 6%.

On to `CCC(C)N(Cc1cccnc1)Cc1cc2c(cc1OC)OCO2` (centres undefined), for which the INHIBITION is -19.8%.

On to `O=C1CC(c2ccncc2)C2(CCN(C(=O)NC3CC3)CC2)N1` (centres undefined), for which the INHIBITION is listed as 33.4%.

For `CCC(CO)N(Cc1ccccn1)Cc1c[nH]nc1-c1ccc(F)cc1` (centres undefined), the INHIBITION is on record as 78.9%.

As to `CC1(C)CC(CN2CCC3(CCC(=O)N(C4CCC4)C3)CC2)CCO1` (centres undefined), the INHIBITION was 6.27%.

Take `Cc1oc(C)c(C(=O)N2CCN(Cc3cscn3)CC2)c1C`: the INHIBITION is recorded as -63.3%.

`COc1ccccc1C1=NOC(CC2(C(=O)NCCO)CCOCC2)C1` (centres undefined): the INHIBITION is on record as 8.72%.

On to `O=C(C1CCOCC1)N1C[C@@H]2CC[C@H]1CN(C1Cc3ccccc3C1)C2`, for which the INHIBITION is reported as -59.3%.

Regarding `O=S(=O)(CCc1ccccc1Cl)CC(O)CO` (centres undefined), the INHIBITION came to 35.7%.

Consider `COCC(=O)N1CCN(CCn2cccn2)c2nc(C)ccc2C1`, for which the INHIBITION is given as 21.4%.

For `COc1ccc(CN2C[C@@H]3CN(Cc4ccoc4)C[C@@H]3C2=O)cc1`, the INHIBITION is -4.82%.

Turning to `CCc1ncc(C(=O)N(CCOC)Cc2ccccc2F)cn1`, the INHIBITION was 41.5%.

Consider `CCCN1CCC(CC(=O)NCc2cc(C)nn2C)CC1`, for which the INHIBITION turned out to be 22.3%.

As for `CSCC[C@@H](CO)Nc1ccc(-c2nc(-c3ccccc3F)no2)cn1`, the INHIBITION was 76.8%.

For `CNC(=O)CN1CCOCC2(CCCN(Cc3ccc(F)cc3)C2)C1` (centres undefined), the INHIBITION worked out at 53.1%.

For `Cc1ccc(CN(CCCn2ccnc2)Cc2c(F)cccc2F)s1`, the INHIBITION was 94.1%.

In the case of `CC(C)=CCN1CCC2(CC1)CC(=O)N(Cc1cc(F)cc(F)c1)C2`, the INHIBITION was found to be 38.6%.

For `C[C@H](c1ccc(F)cc1)n1c(C2CCN(C)CC2)n[nH]c1=O`, the INHIBITION is 76.8%.

With `CCc1noc(-c2cccc(NC(=O)C(C)(C)C)c2)n1`, the INHIBITION is 32.5%.

Turning to `CC(=O)NCCOc1cccc(Br)c1`, the INHIBITION worked out at 48.8%.

For `Cc1nc(CN2CCN(CC3CCOC3)Cc3cccnc32)cs1` (centres undefined), the INHIBITION was determined as 41%.

Turning to `Cc1nc(CNC(=O)N2CCN(c3ccc(Cl)cn3)CC2)sc1C`, the INHIBITION stood at 54.3%.

For the molecule `CC(C)c1noc(C(C)N2CCN(c3ccc(C#N)cn3)CC2)n1` (centres undefined), the INHIBITION stood at 45.9%.

In the case of `CC(C)NC(=O)NCc1cc(-c2cccc(Cl)c2)nn1C`, the INHIBITION is on record as 13%.

For the molecule `Cc1nn(C)c(C)c1CC(=O)NCc1ccnc(N2CCOCC2)c1`, the INHIBITION is recorded as -34%.

Turning to `Cc1occc1C(=O)NCC(=O)N(C)CCCOc1ccccc1`, the INHIBITION was found to be 61%.

Take `COc1ccc(-c2cc3nc(CCNC(=O)CN(C)C)nn3cn2)cc1`: the INHIBITION is 19.4%.

As for `CCCn1ncc(C(=O)NC(C)c2c(C)nn(CC)c2C)c1C` (centres undefined), the INHIBITION is given as 9.05%.

On to `COc1ccccc1N1CCN(c2nc(N)nc3[nH]cnc23)CC1`, for which the INHIBITION is 20.6%.

As to `Cc1cc(C(=O)N2CCC(n3cc(CO)nn3)CC2)ccc1F`, the INHIBITION was determined as 39.3%.

On to `CC(C)(C)OC(=O)NCCNC(=O)c1ccc2cc[nH]c2c1`, for which the INHIBITION is reported as -16%.

`COc1ccc(C2CCN(CCCC#N)CC2)cc1`: the INHIBITION is 63.5%.

Turning to `COc1cc(CN(CCCN(C)C)Cc2ccccn2)cc2c1OCO2`, the INHIBITION is 18.9%.

Take `COCCN1CC(=O)N2CC[C@@H](O)C[C@H]2C1=O`: the INHIBITION is recorded as 10.615%.

For `CC(Cn1cccn1)NCCCc1nc(-c2cccs2)no1` (centres undefined), the INHIBITION is on record as 10%.

As for `CCN(CC(=O)N(C)C)C(=O)c1nc(C)n(-c2ccccc2Cl)n1`, the INHIBITION is -28.7%.

For the molecule `Cc1c(C2CC(=O)Nc3c2cnn3C(C)C)cnn1C` (centres undefined), the INHIBITION stood at 24.7%.
